The source of these data is PubChem BioAssay AID1259312 (Keith Lab, Institute of Cancer Science, University of …, 2017).

Structures are written as SMILES. In all, about 4,500 compounds went through this assay and about 200 (4.4%) were called active. Only a selection was taken, and actives are over-represented in it overall. Values without a mark were called inactive.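 Rule for the calls: active = cell survival measured by absorbance rises more than 2.5-fold over infected cells without compound; inactive = the rest.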

The nature of this test: survival after telomere uncapping, modulators, primary screen, cell-based (AID 1259312).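 Note: virus expresses mutant telomerase RNA that uncaps telomeres and kills cells; compound added 2 days after infection so exposure lasts 3 days.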 The conditions noted are these: HCT116 + Ad-hTR-mut, MTT, 5 d; at 10 µM, active compounds read high.
For the compound `Cc1nc2ccccc2nc1C=O`, the fold change was -2.07. Turning to `O=[N+]([O-])c1ccc(SCCO)c2ncccc12`, the fold change was 1.52. On to `O=[N+]([O-])c1ccccc1-n1ccnc1`, for which the fold change is -1.71. The result for `Cc1cc(NC(=O)c2n[nH]c(=O)c3ccccc23)no1` reads -1.69. The result for `N#CC1=C(N)C(C#N)=c2s/c(=C/c3ccc(Cl)cc3Cl)c(=O)n2C1c1ccc(Cl)cc1Cl` (stereo not drawn) reads -1.24; that for `N#Cc1cnn2cc(-c3[nH]ncc3[N+](=O)[O-])cnc12`, 3.75 (active); that for `CC(=O)OCC1OC(n2ccc(=O)[nH]c2=O)C(OC(C)=O)C1OC(C)=O` (stereo not drawn), -1.3. The result for `CC(=O)OC[C@H]1O[C@@H](n2ncc(=O)[nH]c2=O)[C@H](OC(C)=O)[C@@H]1OC(C)=O` reads -1.81; that for `O=C(O)Cn1cc([N+](=O)[O-])cn1`, 2.02; that for `N#CCN(CC#N)C(=O)c1cccs1`, 4.34 (active). Consider `N#CC1=C(N)Oc2c(c3ccccc3oc2=O)C12C(=O)Nc1ccc(Br)cc12` (stereo not drawn), for which the fold change is 2.59 (active). In the case of `CC(C)(C)c1[nH]nc2c1C1(C(=O)Nc3ccccc31)C(C#N)=C(N)O2` (stereo not drawn) it was 4.19 (active). In the case of `Cn1c(=O)n(C)c2cc(S(=O)(=O)N3CCCCC3)ccc21` it was -4.28; in that of `COc1ccc(Oc2coc3cc(O)ccc3c2=O)cc1`, -2.75; in that of `O=C(Nc1ccccc1)Nc1ccc2c(c1)OCCO2`, -1.3. As to `Cc1nccn1CCC(=O)O`, the fold change was 5.01 (active). `CCCCCCCCCCCCCCCC(=O)O`: the fold change is 1.25. In the case of `O=C(Nc1ccc(I)cc1)C1CC(=O)N(C2CCCCC2)C1` (stereo not drawn) it was 2.18; in that of `CS(=O)(=O)NCCNC(=O)c1nonc1N`, -1.3; in that of `O=c1[nH]c(=O)n(-c2ccccc2)c(O)c1/C=C1\C=Nc2ccccc21`, “inactive”. The result for `CC(C)(C)c1ccc(-c2nnc(-c3ccc(Cl)cc3Cl)o2)cc1` reads -1.32; that for `COC(=O)c1ccc(=O)oc1`, -1.06; that for `N#CC1=C(N)C(C#N)=c2s/c(=C/c3cccc(F)c3)c(=O)n2C1c1cccc(F)c1` (stereo not drawn), 3.89 (active). In the case of `COC1OC(COC(c2ccccc2)(c2ccccc2)c2ccccc2)C(O)C(O)C1O` (stereo not drawn) it was 2.72 (active).

As for `O=S(=O)(Nc1ccc(Br)cc1)c1ccccc1`, the fold change was 2.66 (active). The result for `Cc1ccc(-c2c(C#N)c(N)nc3c2CCCC3)c(C)c1` reads 1.09; that for `O=S(=O)(c1ccccc1)N1CCN(CCO)CC1`, -1.34; that for `CCOC(=O)c1c(NC(=O)c2ccco2)sc(C(=O)N2CCCC2)c1C`, -2.09. In the case of `CC1(C)CC(NS(=O)(=O)c2ccccc2)CC(C)(C)N1`, the fold change was -1.13. In the case of `O=C(C[n+]1ccccc1)c1ccc(Br)cc1` it was -1.26; in that of `CCOC(=O)c1c(NC(=O)C23CC4CC(CC(C4)C2)C3)sc2c1CCN(C(=O)OCC)C2`, -1.15; in that of `COc1ccc(C2Oc3ccccc3C3CC(c4ccccc4)=NN32)cc1` (stereo not drawn), -1.84. The result for `Clc1nc2ccccc2cc1C=Nc1ccc(Br)cc1` reads 3.97 (active); that for `C1CCN(c2nc3nonc3nc2N2CCCC2)C1`, -1.59. In the case of `CCCc1ccn(CCSCC)c1-c1cccs1` it was -2.47; in that of `O=C1c2ccccc2NC2(C(=O)Nc3ccccc32)N1CCOc1ccccc1` (stereo not drawn), 1.15.

With `COC1OC2COC(c3ccccc3)OC2C(O)C1O` (stereo not drawn), the fold change was 3.25 (active). Consider `O=c1ccn([C@H]2CCC(CO)O2)c(=O)[nH]1` (stereo partly drawn), for which the fold change was -1.46.

With `Cc1ccc(C)n1-c1ccc(NC2CCCC2)c([N+](=O)[O-])c1`, the fold change is -1.34. As for `Cc1cc(C(F)(F)F)nn1CC(N)=O`, the fold change is 3.13 (active). In the case of `CC1Oc2ccc(S(=O)(=O)NCCCn3ccnc3)cc2NC1=O` (stereo not drawn) it was 1.47; in that of `S=c1[nH]nc(COc2ccccc2)n1-c1ccccc1`, 1.72; in that of `O=[N+]([O-])c1cccnc1NCCc1cccs1`, -2.56. In the case of `Cc1cccc2c1N(C(=O)c1ccc(-c3ccccc3)cc1)C(C)(C)c1ssc(=S)c1-2` it was -1.16; in that of `O=[N+]([O-])c1ccc(Cl)cc1SCCO`, 3.06 (active); in that of `Cc1ccc(-c2c(C#N)c(N)nc3c2CCCCC3)s1`, -2.73. The result for `O=S(=O)(c1ccc2c(c1)OCCO2)N1CCCCC1` reads -1.44; that for `CC(C)N1C=C(Cc2cccnc2)C2=C(C1)C(c1cccnc1)C(C#N)=C(N)O2` (stereo not drawn), 2.25.

Turning to `CC(Sc1ccccc1)C(=O)N[C@@H]1C[C@H]2CC[C@@H]1C2` (stereo partly drawn), the fold change is -1.09. `c1ccc2nc3c(nc2c1)[nH]c1ccccc13`: the fold change was -1.56. The result for `O=c1[nH]c(/C=C/c2ccc(Br)cc2)c([N+](=O)[O-])c(=O)[nH]1` reads 3.45 (active); that for `Cn1cc(Cl)c(C(=O)N2CCc3ccccc3C2)n1`, -2.46; that for `Oc1ccc2ccccc2c1Sc1c(O)ccc2ccccc12`, -2.97.

On to `CCOC(=O)c1ccc(C2C(C#N)=C(N)Oc3cc(C)oc(=O)c32)o1` (stereo not drawn), for which the fold change is -1.07. In the case of `CCCCc1ccc(-c2csc(N)c2C#N)cc1` it was -1.78. The result for `Cn1cccc1/C=C1/C(=O)ON=C1c1ccccc1` reads -2.3; that for `O=C(O)C1CC(=O)N(CC2CCCO2)C1` (stereo not drawn), -1.58; that for `C=C(C)n1c(=O)[nH]c2ccccc21`, 1.29. In the case of `CN1N=C(C(=O)O)CCC1=O` it was 2.58 (active); in that of `Clc1ccc(-c2nnc(SCc3nc(-c4ccccc4)no3)o2)cc1`, -1.07; in that of `CCCOc1ccc(N/C(N)=N/c2nc(C)cc(C)n2)cc1`, -3.48. Regarding `O=C1ON=C(c2ccccc2)/C1=C/N1CCCCC1`, the fold change is -1.47. With `CN(CCCN1c2ccccc2CCc2ccccc21)c1nc(-c2ccc(F)cc2)cs1`, the fold change is -1.32.

On to `CCNC(=S)Nc1ccc(Br)cc1`, for which the fold change is -2.77. As to `O=C(O)C1CCCN1S(=O)(=O)c1cc(Cl)ccc1Cl` (stereo not drawn), the fold change was -1.09. Regarding `O=C(Nc1ccc(F)cc1)Nc1nncs1`, the fold change is -1.15. Take `Cc1cc(C)c2c(c1)-c1c(ssc1=S)C(C)(C)N2C(=O)c1ccccc1`: the fold change was -2.03.

Consider `CC(C)(C)c1[nH]nc2c1C(c1ccc(F)cc1)C(C#N)=C(N)O2` (stereo not drawn), for which the fold change is 1.28. The result for `O=S(=O)(c1ccc(Br)cc1)N1CCCCCC1` reads 1.7; that for `CC(C)CC(N)C(N)=O` (stereo not drawn), -2.69; that for `O=[N+]([O-])c1cc(Cl)ccc1N1CCN(c2ccc(Cl)cc2[N+](=O)[O-])CC1`, 2.59 (active). The result for `CC(N)c1nc(-c2cccnc2)no1` (stereo not drawn) reads -2.47; that for `N#C/C(=C\c1ccccc1/C=C(\C#N)c1ccc2c(c1)OCO2)c1ccc2c(c1)OCO2`, 1.78. The result for `CCCCCCCCCCCCCCC(CC(=O)O)C(=O)O` (stereo not drawn) reads 2.88 (active); that for `Cn1c(=O)c2c(nc(NCCOc3ccc(Cl)cc3)n2C)n(C)c1=O`, 1.16; that for `C#CCn1cc(/C=C2/SC(=NC)N(C)C2=O)c2ccccc21`, -1.74. Turning to `COC(=O)C1=c2s/c(=C/c3ccncc3)c(=O)n2C(c2ccncc2)C(C#N)=C1N` (stereo not drawn), the fold change was 1.32. In the case of `COc1cc(OC)cc([C@@H]2[C@@H](C(C)(C)C)C(C#N)(C#N)[C@H]3C=Cc4ccccc4N23)c1` it was 1.39. In the case of `Clc1nc2nonc2nc1Nc1ccc(Br)cc1` it was -1.13.

With `O=c1ccc(=O)n2n1Cc1ccccc1C2`, the fold change is 3.52 (active). As to `CN(c1ccccc1)c1nc(N)nc(CSc2nnc(-c3ccc(F)cc3)n2C)n1`, the fold change is 1.9. In the case of `O=[N+]([O-])c1cccc(N2Cc3ccccc3C2)c1` it was -1.27. The result for `CN1CCN(Cc2cc(Cl)c3cccnc3c2O)CC1` reads 3.37 (active); that for `COc1ccc(C2C(C#N)=C(N)NC(C(C#N)C#N)=C2C#N)cc1OC` (stereo not drawn), -1.8; that for `Cc1ccn(-c2ccc([N+](=O)[O-])cc2)n1`, -1.59.

`O=C(CSc1nc2ccccc2nc1SCC(=O)N1CCCCC1)N1CCCCC1`: the fold change is -1.94. In the case of `CCC(C)C(NC(C)=O)C(=O)O` (stereo not drawn) it was 1.28; in that of `CCOC(=O)C1CCN(C(=O)CC(C)C)CC1`, -1.61. The result for `O=C(O)CCSc1ncnc2ccccc12` reads -3.11. The result for `CCOC(=O)/C(C#N)=C\c1cccn1C` reads -3.87; that for `N#CC1=C(N)n2c(s/c(=C/c3ccc(Cl)cc3Cl)c2=O)=C(C#N)C1c1ccc(Cl)cc1Cl` (stereo not drawn), 1.33; that for `O=S(=O)(Nc1ccc(F)c(Cl)c1)c1ccc(Cl)cc1`, 2.99 (active). `Clc1cccc(Cl)c1-c1noc(CSc2nc3ccccc3s2)n1`: the fold change was -1.38.

With `N#CC1=C(N)Oc2ccc(N)cc2C12C(=O)Nc1ccccc12` (stereo not drawn), the fold change is 2.67 (active). Regarding `O=[N+]([O-])c1cc(CN2CCCC2)c2cccnc2c1O`, the fold change was 3.06 (active). In the case of `O=S(=O)(NCc1cccnc1)c1cccs1` it was -1.29. The result for `Cc1cc(C)n(C(=O)c2nn(C)cc2[N+](=O)[O-])n1` reads 1.61. The result for `COC(=O)/C(C#N)=C/c1cc(C)sc1C` reads 1.01; that for `Cn1nccc1C(=O)Nc1nc2ccccc2s1`, -1.5; that for `c1csc(CNc2ccc(NCc3cccs3)cc2)c1`, 1.24.

`Nc1ccc(N2CCCC2)c(C(F)(F)F)c1`: the fold change was 1.69. The result for `COc1ccc(C2C3CCC=C3C(C#N)=C(N)C2(C#N)C#N)cc1` (stereo not drawn) reads -1.15; that for `Fc1ccccc1CSC1=NCCN1`, 3.44 (active). As to `NC(=O)c1cc2ccccc2o1`, the fold change was 2.76 (active). In the case of `O=C(O)CSc1nc(SCc2ccccc2)nc2ccccc12` it was 1.5; in that of `Cc1ccc(-c2nc(CSc3nccc(N)n3)cs2)cc1`, -2.25; in that of `COc1cc(OC)cc(C2SC(N)=C(C#N)C(N)=C2C#N)c1` (stereo not drawn), -1.62. Take `C1=NC(Cc2cccc3ccccc23)NC1` (stereo not drawn): the fold change is 4.23 (active).
